AmpC inh detg: blocks E. coli AmpC beta-lactamase in detergent assay; AmpC hydrolysis of nitrocefin, absorbance 480 nm, 0.01% Triton; Potency, µM (top dose mostly 114 µM), without a hit: at the top dose activity change, negative = inhibition, most hits filed as inhibitors; 0.041% of 370,000 active; AID 485294;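 also: potency is read from the fitted curve at half-maximal effect; 0% = no-compound wells and -100% = no-enzyme wells; nearly all actives have a fitted effect of over 25% in size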
Target sequence (P00811 whole entry, looked up): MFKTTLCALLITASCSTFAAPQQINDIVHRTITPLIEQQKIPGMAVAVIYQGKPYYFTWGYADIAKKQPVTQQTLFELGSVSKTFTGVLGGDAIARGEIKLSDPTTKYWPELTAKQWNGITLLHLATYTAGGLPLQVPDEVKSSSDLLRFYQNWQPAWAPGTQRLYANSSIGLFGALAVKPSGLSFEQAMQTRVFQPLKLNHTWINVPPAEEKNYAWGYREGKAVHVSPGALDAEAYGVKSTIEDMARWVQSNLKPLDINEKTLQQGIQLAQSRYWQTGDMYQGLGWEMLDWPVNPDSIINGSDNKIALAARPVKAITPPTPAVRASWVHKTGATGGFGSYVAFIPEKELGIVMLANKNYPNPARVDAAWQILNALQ
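20 mM phosphate pH 7.0 + 0.01% (detergent screen) or 0.0001% Triton X-100; 5.3 nM AmpC reagent; cpd preinc 15 min RT; nitrocefin (800 uM stock) to start; A480 q20 s × 4 min; Activity was normalised to no-enzyme and no-compound control wells.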
Cycloheximide cs: counter-screen for Shiga toxin inhibitors: cycloheximide protein synthesis inhibition. cell reporter, cycloheximide protein synthesis inhibition counterscreen. max response, %. 12% of 300,000 active; in the data active = max response mostly above about 13%, no sharp cut-off; inactive = mostly below about 14%; also: read at 38.3 µM for the half of the compounds with a filed dose; 0% is about no effect
AmpC no deterg: inhibitors of E. coli AmpC beta-lactamase without detergent; P00811; AmpC nitrocefin hydrolysis, absorbance 480 nm, 0.0001% Triton; Potency, µM (series often up to 57.1 µM), without a hit: top-dose activity change, negative = inhibition, usual class: inhibitors; 0.52% of 330,000 active;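 also: potency is read from the fitted curve at half-maximal effect; plate controls were no compound for no effect and no enzyme for full effect; nearly all actives have a fitted effect of over 20% in size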
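20 mM phosphate pH 7.0 + 0.01% (detergent screen) or 0.0001% Triton X-100; 5.3 nM AmpC reagent; cpd preinc 15 min RT; nitrocefin (800 uM stock) to start; A480 q20 s × 4 min; Activity was normalised to no-enzyme and no-compound control wells.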
NS1 function inh: inhibitors of influenza NS1 protein function; Potency, µM (top dose mostly 46.1 µM), for the others: at the highest dose activity, positive = more growth; 0.4% of 270,000 active; calls by dose curve; also: potency is read from the fitted curve at half-maximal effect; actives are rising curves; nearly all actives have a fitted effect of over 50% in size
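A cell-based growth assay was used: compounds that relieve NS1-induced slow growth of budding yeast raise OD600. Assay medium was yeast nitrogen base with ammonium sulphate and -URA supplement, pH 6.0, with 2% galactose.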
Shiga inhibitor: inhibitors of Shiga toxin in Vero cells; Vero cells, Shiga toxin protein synthesis inhibition reporter; inhibition, % at 38.7 µM; 9.2% of 290,000 active; AID 2315; in the data active = inhibition mostly above about 28%, no sharp cut-off; inactive = mostly below about 43%; also: 0% is about no effect
Numbers without * were called inactive; ? = inconclusive; nt = not tested or not shown; [ ] = dose if it differs, or a comment. This excerpt belongs to a sample that is enriched for hits. Unless noted, calls follow the shape of the dose curve; as a rule, active = well fitted curve in the direction sought with a large enough effect; inconclusive = small, poorly fitted or top-dose-only effect, or another doubt; inactive = no such curve, though single readings can be large; an effect the other way counts as inactive or inconclusive.

SMILES	AmpC inh detg	Cycloheximide cs	AmpC no deterg	NS1 function inh	Shiga inhibitor
CCCN(CCC)C(=O)Nc1cc(Cl)ccc1OC	5%	6	-1%	-7%	15
O=C(Nc1ccccc1C(=O)NCc1ccco1)Nc1cccc2ccccc12	-5%	10	20µM*	nt	36
CCc1ccc(-c2nc(NC(=S)NC(=O)c3cccs3)sc2C)cc1	0%	-1	-19%	-1%	-5
Cc1cccc(N=Nc2cn[nH]c2-c2ccco2)c1	?	54*	-30%	nt	100*
Cc1ccc2nc(COc3ccc(Cl)cc3)cc(=O)n2c1	5%	41*	-1%	nt	98*
O=C(CSc1ccccc1)Nc1ccc2c(c1)OCCO2	-1%	40*	-23%	-11%	75*
O=C(CCCN1C(=O)c2cccnc2Oc2ccc(Cl)cc21)NCc1ccccc1F	2%	nt	nt	nt	nt
C=CCNC(=O)Cn1nnc(-c2ccc(-c3ccc(OC)cc3)cc2)n1	?	23*	-18%	?	51*
C=CCN1C(=O)c2cccc3c(N4CCCCC4)ccc(c23)C1=O	6%	46*	-26%	nt	130*
COc1ccccc1OCC#CCSc1ncccn1	-2%	24*	2%	-4%	54
Cc1ccc(N2CC(c3nnc(NC(=O)c4ccco4)s3)CC2=O)cc1C (stereo unspecified)	24%	nt	nt	nt	nt
c1coc(-c2nc(-c3ccco3)c(-c3ccco3)nc2-c2ccco2)c1	?	0	-46%	3%	-2
CCc1nnc(NC(=O)C=C(C)C)s1	2%	32*	-4%	2%	39*
CCn1c(SCC(=O)NCc2ccccc2)nc2c(c1=O)SC(C)C2 (stereo unspecified)	-2%	4	1.6µM*	-47%	-5
COc1cccc(/C=N/NC(=O)c2cnccn2)c1O	6%	37*	-5%	2%	89*
CC1CCN(C(=O)CS(=O)(=O)Cc2ccccc2)CC1	4%	35*	-5%	4%	77*
CC(C)(C)c1ccccc1NC(=O)CN1C(=O)NC(Cc2ccccc2)C1=O (stereo unspecified)	-3%	nt	-2%	nt	nt
O=C(/C=C/c1ccc(-c2ccccc2[N+](=O)[O-])o1)c1ccc(F)cc1	-12%	43*	-40%	12%	64*
O=C(Nc1ccc2c(c1)CCC2)Nc1ccccc1Cl	-11%	57*	-28%	-13%	155*
Cc1cccc(Cc2nnc(CCC(=O)N(C)Cc3ccncc3C)o2)c1	?	8	2%	2%	39
CCN(CC)CCN1C(=O)C(=O)/C(=C(/O)c2ccc(OC)cc2)C1c1ccco1 (stereo unspecified)	-6%	13	9%	12%	46
O=C(N/N=C/c1ccc(OC(F)F)cc1OC(F)F)NC1CCCCC1	3%	3	13%	nt	29
O=[N+]([O-])c1ccc([C@@H](Nc2ccccc2)c2ccc3cccnc3c2O)cc1	nt	nt	nt	2%	nt
Cc1ccc(C(=O)Nc2ncc(C)s2)o1	-2%	35*	-4%	-58%	50
O=C(CSc1ncn[nH]1)Nc1nc(-c2ccccc2)ns1	0%	34*	-12%	?	49*
SMILES	AmpC inh detg	Cycloheximide cs	AmpC no deterg	NS1 function inh	Shiga inhibitor
CCc1ccc2nc(SCC(=O)Nc3nnc(C)s3)c(C)cc2c1	-2%	-3	-31%	nt	-19
N#Cc1ccc(CSc2nc(N)cc(N)n2)cc1	?	7.9*	-16%	?	13
CCCC(=O)Nc1nc2ccc(NC(=O)c3ccccc3F)cc2s1	7%	21*	-30%	-8%	47*
COc1ccc(-n2c(SC3CCOC3=O)nc3ccccc3c2=O)cc1OC (stereo unspecified)	-2%	38*	-7%	?	-3
O=C(COc1ccccc1)Nc1ccc2c(c1)nc1n2CCOC1	-14%	20	-16%	-20%	134*
CCCC/C=C1\CCc2c([nH]c3ccccc23)C1=O	-3%	32*	-25%	-4%	57*
Cc1cccc(N2CCN(C(=O)c3ccc(-n4cncn4)c([N+](=O)[O-])c3)CC2)c1C	1%	-2	149%	-12%	-5
C/C(=N\Nc1nc(C)c(C)s1)c1ccc([N+](=O)[O-])cc1	?	-5	-17%	nt	19
Cc1cc(/C([O-])=C(/C(=S)Nc2ccccc2)[n+]2ccccc2)c(C)n1-c1ccccc1	-11%	29*	36%	17%	44
CCc1cc(C(=O)c2ccc(C)cc2)c(NC(=O)CCl)s1	-5%	49*	-20%	-51%	73*
COC(=O)C(C)Oc1ccc(-c2nccc(-c3ccc(F)cc3)n2)cc1 (stereo unspecified)	-17%	-2	131%	7%	26
O=C(Nc1cc2c(cc1Br)OCCO2)c1cccs1	?	42*	-32%	-52%	181*

Screens deposited in PubChem by National Center for Advancing Translational Sciences (NCATS).
